Assay [1] deals with Epidermal growth factor receptor (Homo sapiens), P00533 [T790M]. The settings on record: at 1 µM.
Assay [2] has as its system Epidermal growth factor receptor (Homo sapiens), P00533 [L858R,T790M]. Particulars: at 0.1 µM.
The test system is the same in assay [3]. The settings on record: at 1 µM.
Assay [4] concerns the target Ephrin type-A receptor 2 (Homo sapiens) (UniProt P29317). The settings on record: at 0.1 µM.
Assay [5] shares this target. Particulars: at 1 µM.
In assay [6] the target is T1, Ephrin type-A receptor 3 (Homo sapiens) (UniProt P29320).
T1 sequence (whole entry): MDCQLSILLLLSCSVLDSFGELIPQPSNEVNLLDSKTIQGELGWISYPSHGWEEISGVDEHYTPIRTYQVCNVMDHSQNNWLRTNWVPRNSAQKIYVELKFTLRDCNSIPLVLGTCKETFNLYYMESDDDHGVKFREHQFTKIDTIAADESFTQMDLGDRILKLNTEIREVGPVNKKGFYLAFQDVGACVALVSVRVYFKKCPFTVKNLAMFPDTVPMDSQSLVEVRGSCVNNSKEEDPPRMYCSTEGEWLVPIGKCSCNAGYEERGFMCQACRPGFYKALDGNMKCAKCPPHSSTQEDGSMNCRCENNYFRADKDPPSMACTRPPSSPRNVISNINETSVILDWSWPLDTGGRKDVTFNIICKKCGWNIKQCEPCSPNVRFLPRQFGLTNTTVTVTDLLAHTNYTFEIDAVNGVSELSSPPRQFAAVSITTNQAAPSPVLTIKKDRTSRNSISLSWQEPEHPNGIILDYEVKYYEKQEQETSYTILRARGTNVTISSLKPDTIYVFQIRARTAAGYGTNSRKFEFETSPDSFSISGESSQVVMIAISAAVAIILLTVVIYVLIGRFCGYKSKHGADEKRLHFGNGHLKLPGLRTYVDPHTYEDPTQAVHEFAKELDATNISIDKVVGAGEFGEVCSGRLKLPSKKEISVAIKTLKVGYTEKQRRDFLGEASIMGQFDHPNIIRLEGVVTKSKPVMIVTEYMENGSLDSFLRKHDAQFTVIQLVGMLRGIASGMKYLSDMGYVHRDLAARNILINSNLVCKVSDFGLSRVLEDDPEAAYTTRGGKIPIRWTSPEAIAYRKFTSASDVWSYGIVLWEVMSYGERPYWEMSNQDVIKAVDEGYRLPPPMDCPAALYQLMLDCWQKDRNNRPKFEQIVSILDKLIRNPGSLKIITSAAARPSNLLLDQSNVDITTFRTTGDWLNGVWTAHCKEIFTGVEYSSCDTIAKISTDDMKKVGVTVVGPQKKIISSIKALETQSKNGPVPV
Particulars: at 0.1 µM.

The target of assay [7] is T1, Ephrin type-A receptor 3 (Homo sapiens). The settings on record: at 1 µM.
Assay [8] concerns the target Ephrin type-A receptor 4 (Homo sapiens) (UniProt P54764). The settings on record: at 0.1 µM.
Assay [9] shares this target. The settings on record: at 1 µM.
The target in assay [10] is T2, Ephrin type-B receptor 2 (Homo sapiens) (UniProt P29323).
T2 sequence (whole entry): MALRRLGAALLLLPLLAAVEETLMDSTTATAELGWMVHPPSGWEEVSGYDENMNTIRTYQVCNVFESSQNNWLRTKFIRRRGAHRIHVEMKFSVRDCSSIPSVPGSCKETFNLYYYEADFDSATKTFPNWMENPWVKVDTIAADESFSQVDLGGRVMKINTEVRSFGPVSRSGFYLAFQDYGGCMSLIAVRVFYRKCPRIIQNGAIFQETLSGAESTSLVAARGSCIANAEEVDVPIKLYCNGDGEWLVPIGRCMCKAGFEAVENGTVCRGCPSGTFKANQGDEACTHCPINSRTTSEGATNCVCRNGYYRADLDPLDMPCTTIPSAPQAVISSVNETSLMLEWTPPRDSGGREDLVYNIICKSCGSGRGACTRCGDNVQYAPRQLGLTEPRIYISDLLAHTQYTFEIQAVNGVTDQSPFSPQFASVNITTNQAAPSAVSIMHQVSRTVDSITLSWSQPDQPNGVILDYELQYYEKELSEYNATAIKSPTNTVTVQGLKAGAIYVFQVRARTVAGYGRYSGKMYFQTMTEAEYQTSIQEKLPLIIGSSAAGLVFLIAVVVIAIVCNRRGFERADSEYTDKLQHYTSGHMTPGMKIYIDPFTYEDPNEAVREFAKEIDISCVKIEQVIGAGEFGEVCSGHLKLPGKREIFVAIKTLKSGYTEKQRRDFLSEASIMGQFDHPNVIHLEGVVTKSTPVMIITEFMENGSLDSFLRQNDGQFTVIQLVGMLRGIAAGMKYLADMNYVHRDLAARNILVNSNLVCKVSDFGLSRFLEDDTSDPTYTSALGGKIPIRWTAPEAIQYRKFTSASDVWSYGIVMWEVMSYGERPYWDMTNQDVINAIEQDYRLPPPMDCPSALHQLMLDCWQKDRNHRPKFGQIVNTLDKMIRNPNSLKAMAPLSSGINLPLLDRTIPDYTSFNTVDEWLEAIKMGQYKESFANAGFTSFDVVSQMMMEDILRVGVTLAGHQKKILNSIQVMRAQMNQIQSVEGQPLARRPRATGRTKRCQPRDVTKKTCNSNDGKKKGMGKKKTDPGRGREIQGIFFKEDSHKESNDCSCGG
Particulars: at 0.1 µM.

The target of assay [11] is T2, Ephrin type-B receptor 2 (Homo sapiens). The settings on record: at 1 µM.
In assay [12] the target is T3, Ephrin type-B receptor 3 (Homo sapiens) (UniProt P54753).
T3 sequence (whole entry): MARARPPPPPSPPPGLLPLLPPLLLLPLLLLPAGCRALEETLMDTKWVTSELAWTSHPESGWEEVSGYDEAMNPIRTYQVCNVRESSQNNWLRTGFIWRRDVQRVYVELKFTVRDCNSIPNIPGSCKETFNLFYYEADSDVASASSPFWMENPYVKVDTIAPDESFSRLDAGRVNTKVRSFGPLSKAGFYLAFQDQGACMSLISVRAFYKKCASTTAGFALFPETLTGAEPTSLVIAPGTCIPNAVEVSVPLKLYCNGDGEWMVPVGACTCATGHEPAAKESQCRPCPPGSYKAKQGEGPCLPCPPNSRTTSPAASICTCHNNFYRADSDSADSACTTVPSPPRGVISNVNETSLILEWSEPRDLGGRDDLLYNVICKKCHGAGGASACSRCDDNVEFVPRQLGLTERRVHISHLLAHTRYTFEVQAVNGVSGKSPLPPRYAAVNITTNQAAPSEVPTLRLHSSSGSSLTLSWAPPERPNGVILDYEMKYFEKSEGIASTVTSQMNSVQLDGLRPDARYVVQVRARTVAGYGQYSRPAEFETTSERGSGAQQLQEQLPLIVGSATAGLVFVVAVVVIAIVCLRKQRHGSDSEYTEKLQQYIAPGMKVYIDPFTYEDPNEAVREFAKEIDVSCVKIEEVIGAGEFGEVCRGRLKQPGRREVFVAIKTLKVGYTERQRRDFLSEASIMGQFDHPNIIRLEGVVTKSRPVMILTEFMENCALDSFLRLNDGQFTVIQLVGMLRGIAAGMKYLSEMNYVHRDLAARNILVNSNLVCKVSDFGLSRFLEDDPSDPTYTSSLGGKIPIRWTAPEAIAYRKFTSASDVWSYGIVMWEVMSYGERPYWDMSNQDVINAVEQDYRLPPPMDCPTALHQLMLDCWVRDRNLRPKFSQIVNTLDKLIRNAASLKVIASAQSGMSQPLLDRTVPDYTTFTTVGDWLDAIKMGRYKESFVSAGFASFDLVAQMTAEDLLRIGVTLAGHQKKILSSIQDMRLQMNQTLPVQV
The settings on record: at 0.1 µM.

For assay [13], the target named is T3, Ephrin type-B receptor 3 (Homo sapiens). The settings on record: at 1 µM.
In assay [14] the target is T4, Ephrin type-B receptor 4 (Homo sapiens) (UniProt P54760).
T4 sequence (whole entry): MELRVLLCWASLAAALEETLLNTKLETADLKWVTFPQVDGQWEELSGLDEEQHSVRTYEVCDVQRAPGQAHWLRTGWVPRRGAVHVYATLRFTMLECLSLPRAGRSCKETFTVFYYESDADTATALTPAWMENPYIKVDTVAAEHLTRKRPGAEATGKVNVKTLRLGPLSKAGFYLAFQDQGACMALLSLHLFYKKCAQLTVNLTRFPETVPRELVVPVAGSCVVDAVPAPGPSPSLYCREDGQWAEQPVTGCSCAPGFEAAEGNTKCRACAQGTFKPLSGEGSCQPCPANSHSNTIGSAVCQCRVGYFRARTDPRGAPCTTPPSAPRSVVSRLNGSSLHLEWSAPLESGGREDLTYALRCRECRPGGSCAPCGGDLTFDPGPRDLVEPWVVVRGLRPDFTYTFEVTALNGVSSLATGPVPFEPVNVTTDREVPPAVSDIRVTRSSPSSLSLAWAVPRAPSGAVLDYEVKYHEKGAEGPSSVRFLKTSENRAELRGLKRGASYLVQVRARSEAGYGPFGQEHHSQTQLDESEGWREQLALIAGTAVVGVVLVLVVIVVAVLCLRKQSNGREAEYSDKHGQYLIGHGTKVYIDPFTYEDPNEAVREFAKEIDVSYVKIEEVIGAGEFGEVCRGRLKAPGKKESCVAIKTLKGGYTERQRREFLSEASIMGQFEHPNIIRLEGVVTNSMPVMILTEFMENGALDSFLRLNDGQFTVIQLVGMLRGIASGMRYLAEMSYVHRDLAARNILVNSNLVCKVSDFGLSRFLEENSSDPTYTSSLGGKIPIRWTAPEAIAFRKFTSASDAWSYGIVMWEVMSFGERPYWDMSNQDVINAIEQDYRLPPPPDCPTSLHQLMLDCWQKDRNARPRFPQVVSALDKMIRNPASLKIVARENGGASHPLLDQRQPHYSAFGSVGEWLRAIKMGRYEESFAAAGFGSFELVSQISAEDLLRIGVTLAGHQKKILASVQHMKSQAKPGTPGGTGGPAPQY
The settings on record: at 0.1 µM.

Assay [15] has as its target T4, Ephrin type-B receptor 4 (Homo sapiens). The settings on record: at 1 µM.
Assay [16] deals with Receptor tyrosine-protein kinase erbB-2 (Homo sapiens) (UniProt P04626). Particulars: at 0.1 µM.
Assay [17] shares this target. Particulars: at 1 µM.
Assay [18] addresses Receptor tyrosine-protein kinase erbB-4 (Homo sapiens) (UniProt Q15303). The settings on record: at 0.1 µM.
Assay [19] shares this target. The settings on record: at 1 µM.
For assay [20], the target named is Tyrosine-protein kinase Fer (Homo sapiens) (UniProt P16591). Particulars: at 0.1 µM.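 Note: reported figures are averaged percent inhibition of FER.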
Tyrosine-protein kinase Fer (Homo sapiens), sequence (P16591 whole entry, looked up): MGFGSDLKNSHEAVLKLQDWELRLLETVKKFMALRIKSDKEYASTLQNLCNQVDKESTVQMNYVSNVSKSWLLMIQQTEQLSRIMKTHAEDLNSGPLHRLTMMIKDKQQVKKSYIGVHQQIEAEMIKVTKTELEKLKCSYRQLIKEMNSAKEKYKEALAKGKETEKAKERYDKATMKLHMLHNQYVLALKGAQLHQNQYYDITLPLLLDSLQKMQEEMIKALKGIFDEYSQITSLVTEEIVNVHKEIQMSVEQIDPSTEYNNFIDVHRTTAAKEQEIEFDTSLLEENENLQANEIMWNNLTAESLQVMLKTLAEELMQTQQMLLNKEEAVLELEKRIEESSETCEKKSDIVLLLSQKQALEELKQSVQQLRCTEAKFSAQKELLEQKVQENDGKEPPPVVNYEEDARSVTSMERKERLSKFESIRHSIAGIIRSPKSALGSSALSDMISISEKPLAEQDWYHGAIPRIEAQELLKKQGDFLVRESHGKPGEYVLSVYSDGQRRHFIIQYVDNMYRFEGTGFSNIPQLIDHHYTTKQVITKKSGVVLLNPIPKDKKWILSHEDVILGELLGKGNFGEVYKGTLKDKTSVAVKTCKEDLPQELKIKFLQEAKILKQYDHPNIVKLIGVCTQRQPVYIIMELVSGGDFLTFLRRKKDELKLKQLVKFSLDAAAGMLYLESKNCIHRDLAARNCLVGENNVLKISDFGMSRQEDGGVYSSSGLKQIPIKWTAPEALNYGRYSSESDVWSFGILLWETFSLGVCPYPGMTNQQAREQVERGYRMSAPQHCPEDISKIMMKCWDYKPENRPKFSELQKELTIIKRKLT

Ephrin type-A receptor 2 (Homo sapiens), sequence (P29317 whole entry): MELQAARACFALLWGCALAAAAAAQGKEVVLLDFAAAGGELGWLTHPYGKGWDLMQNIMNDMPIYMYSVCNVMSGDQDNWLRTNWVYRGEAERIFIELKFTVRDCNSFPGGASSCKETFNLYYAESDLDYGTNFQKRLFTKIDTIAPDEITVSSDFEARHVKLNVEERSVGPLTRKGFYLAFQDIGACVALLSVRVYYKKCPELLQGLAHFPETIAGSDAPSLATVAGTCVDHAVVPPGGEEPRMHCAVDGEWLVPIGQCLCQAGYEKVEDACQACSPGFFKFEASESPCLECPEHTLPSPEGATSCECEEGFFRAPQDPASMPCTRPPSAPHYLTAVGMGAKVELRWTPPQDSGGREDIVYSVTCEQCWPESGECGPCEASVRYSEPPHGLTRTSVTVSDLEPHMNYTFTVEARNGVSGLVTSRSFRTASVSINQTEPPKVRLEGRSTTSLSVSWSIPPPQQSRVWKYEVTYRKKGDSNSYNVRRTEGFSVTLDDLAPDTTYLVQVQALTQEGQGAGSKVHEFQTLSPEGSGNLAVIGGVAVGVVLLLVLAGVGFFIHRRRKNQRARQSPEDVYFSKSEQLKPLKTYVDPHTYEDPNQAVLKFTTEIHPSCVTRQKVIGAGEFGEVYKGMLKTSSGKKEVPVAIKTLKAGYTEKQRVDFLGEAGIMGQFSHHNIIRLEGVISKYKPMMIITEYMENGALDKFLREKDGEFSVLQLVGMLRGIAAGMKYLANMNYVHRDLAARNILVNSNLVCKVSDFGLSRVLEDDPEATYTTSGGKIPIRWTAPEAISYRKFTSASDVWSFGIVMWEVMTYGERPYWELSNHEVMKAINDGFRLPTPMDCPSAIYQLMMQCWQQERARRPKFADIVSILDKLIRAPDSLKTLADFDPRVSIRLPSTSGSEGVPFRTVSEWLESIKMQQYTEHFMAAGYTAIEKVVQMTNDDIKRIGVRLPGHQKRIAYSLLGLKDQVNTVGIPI
Epidermal growth factor receptor (Homo sapiens), P00533 [L858R,T790M], sequence (P00533 whole entry T790M/L858R, looked up): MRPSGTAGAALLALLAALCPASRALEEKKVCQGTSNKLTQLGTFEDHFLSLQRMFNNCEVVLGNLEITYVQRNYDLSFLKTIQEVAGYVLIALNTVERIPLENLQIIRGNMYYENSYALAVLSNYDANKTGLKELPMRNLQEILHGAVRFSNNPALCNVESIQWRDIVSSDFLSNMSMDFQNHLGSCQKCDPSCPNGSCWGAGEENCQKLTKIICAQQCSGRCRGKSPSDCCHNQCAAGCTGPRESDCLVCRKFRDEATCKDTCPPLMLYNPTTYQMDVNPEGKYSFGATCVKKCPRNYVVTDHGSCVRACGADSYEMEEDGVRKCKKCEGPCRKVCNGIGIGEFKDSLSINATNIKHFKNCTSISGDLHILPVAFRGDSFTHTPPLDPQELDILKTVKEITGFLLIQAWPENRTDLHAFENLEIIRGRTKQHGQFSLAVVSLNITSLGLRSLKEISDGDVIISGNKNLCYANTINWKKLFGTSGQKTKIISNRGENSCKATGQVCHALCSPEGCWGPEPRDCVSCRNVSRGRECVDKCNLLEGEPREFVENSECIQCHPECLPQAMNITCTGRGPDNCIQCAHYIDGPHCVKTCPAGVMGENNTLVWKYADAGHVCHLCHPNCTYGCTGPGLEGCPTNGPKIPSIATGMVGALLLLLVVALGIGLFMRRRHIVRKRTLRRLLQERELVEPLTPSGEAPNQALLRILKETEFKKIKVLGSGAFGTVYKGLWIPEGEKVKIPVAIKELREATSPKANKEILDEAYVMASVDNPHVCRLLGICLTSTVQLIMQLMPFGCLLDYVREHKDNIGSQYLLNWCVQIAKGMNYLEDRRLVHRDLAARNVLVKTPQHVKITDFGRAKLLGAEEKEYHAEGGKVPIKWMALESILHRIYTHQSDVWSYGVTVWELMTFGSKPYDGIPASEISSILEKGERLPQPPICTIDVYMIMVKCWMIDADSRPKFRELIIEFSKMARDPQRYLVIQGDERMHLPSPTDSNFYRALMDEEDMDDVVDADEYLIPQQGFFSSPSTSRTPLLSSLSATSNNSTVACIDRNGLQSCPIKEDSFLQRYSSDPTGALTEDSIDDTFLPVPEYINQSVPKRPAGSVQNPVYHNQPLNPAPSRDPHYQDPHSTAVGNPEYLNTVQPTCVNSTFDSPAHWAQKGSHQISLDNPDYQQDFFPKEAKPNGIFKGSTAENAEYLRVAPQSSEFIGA
Epidermal growth factor receptor (Homo sapiens), P00533 [T790M], sequence (P00533 whole entry T790M): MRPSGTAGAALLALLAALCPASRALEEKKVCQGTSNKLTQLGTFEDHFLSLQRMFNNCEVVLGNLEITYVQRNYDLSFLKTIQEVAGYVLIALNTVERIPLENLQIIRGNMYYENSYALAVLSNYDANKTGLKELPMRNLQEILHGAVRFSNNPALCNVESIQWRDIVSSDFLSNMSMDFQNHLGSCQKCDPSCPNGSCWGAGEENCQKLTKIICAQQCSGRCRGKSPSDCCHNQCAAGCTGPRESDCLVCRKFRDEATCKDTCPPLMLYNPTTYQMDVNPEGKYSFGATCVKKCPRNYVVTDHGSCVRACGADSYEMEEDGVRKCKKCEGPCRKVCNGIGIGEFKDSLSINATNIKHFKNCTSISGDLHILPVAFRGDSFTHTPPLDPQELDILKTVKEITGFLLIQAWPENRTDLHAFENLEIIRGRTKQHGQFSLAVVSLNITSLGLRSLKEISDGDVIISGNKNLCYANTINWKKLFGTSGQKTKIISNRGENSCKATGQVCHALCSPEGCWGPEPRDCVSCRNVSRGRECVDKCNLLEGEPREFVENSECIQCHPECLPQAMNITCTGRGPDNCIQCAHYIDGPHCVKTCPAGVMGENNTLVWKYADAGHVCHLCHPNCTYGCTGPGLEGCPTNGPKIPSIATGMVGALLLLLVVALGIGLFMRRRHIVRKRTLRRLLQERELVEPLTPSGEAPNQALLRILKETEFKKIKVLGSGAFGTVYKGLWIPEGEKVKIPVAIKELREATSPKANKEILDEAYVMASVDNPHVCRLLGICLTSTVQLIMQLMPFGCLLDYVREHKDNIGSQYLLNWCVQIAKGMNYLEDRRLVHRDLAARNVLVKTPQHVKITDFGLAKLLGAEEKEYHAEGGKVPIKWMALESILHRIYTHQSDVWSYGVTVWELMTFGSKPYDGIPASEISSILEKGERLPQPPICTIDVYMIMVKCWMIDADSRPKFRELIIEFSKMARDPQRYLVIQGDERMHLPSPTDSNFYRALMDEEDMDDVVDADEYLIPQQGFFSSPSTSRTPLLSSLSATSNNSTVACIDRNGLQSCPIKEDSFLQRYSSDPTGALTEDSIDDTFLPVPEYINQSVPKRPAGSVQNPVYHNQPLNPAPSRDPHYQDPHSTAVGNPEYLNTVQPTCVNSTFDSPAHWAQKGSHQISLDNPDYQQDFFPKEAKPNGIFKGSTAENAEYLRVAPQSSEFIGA

On to `O=S(=O)(CCNCc1ccc(-c2ccc3ncnc(Nc4ccc(OCc5cccc(F)c5)c(Cl)c4)c3c2)o1)c1ccccc1`, for which the inhibition came to 6.26% in assay [1]; 1.22% in assay [2]; 1.97% in [3]; 1.86% in [4]; 1.73% in assay [5]; 4.61% in assay [6]. For the same molecule, the inhibition in [7] was 6.18%; in assay [8] it was 5.63%; in assay [9], 13.3%; in assay [10], 14.7%; in assay [11], 13%; in [12], 4.95%. Further, the inhibition in assay [13] was determined as 4.03%; in assay [14], 0.96%; in [15], 2.99%; in [16] it was 43.9%; in [17] it was 60.5%; in assay [18], 36.4%. The values for the inhibition in [19] and in assay [20] were 89% and 3.86%, respectively.
Turning to `CC(=O)Nc1cccc(C#Cc2cncnc2Nc2ccc(OCc3cccc(F)c3)c(Cl)c2)c1`, the inhibition in assay [4] was 4.33%; in assay [5], 2.42%; in [6], 4.65%; in assay [7] it was 3.23%; in assay [8], 8.19%; in assay [9], 0.69%. The inhibition in [10] came out at 6.52%; in assay [11] it was 10.7%; in [12], 4.08%; in assay [13], 0.84%; in [14], 1.66%; in [15] it was 2.84%. The inhibition turned out to be 0.38% in assay [16]; 10.5% in assay [17]; 20.5% in assay [18]; 57.1% in assay [19]; 1.31% in assay [20].
As to `N#Cc1c(NC(=O)c2ccc(F)cc2)sc2c1CCCC2`, the inhibition was -0.08% in assay [1]; -2.24% in assay [2]; 0.47% in [3]; -2.58% in assay [4]; -2.61% in assay [5]; 1.47% in assay [6]. Moreover, the inhibition in assay [7] is 2.8%; in assay [8] it was 4.24%; in assay [9], 2.26%; in assay [10], 2.69%; in [11], 5.96%; in assay [12], 2.46%. Moreover, the inhibition was 3.74% in [13]; -0.69% in assay [14]; 0.04% in [15]; -0.32% in assay [16]; -0.51% in assay [17]; 5.37% in assay [18]. The figures for the inhibition in assay [19] and in [20] were 7.46% and 0.75%, respectively.
On to `FC(F)(F)c1cccc(-c2nn3ncccc3c2-c2ccnc(Nc3ccc4c(c3)OCCO4)n2)c1`, for which the inhibition is 8.22% in assay [1]; 2.69% in assay [2]; 15.9% in [3]; 2.29% in assay [4]; 1.84% in [5]; 2.54% in assay [6]. Further, the inhibition in [7] is 3.44%; in [8], 4.56%; in [9], 7.91%; in [10] it was 3.11%; in assay [11] it was 18.1%; in assay [12], 5.94%. The inhibition in assay [13] was 3%; in [14] it was 2.8%; in [15], 21.3%; in assay [16], 1.37%; in [17], 11.4%; in [18], 48.3%. For the same molecule, the inhibition in assay [19] turned out to be 81.5%; in assay [20], 0.32%.

In general, inhibition refers to the drop in the measured response relative to a control, in per cent.

Source of the values: ChEMBL document CHEMBL1961873, “Compounds: GSK PKIS; Assays: Nanosyn kinase panel” (2012).
